Compound activity from PubChem BioAssay.
Many of the other results were omitted from the sample, so hits are more common in it than they were.
ALOX12 inh = blocks human arachidonate 12S-lipoxygenase. AID 1671190. P18054. purified 12hLO, xylenol orange hydroperoxide absorbance. 580,000 tested, 1.1% active. Potency, µM (titrated, usually from 108 µM), for the others: at the highest dose activity change, negative = inhibition, actives largely listed as inhibitors; note: % is set by controls: 0 for no effect and ±100 for the full control effect
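Purified human 12hLO (150 nM final) in 25 mM Hepes, 0.01% Triton X-100, pH 7.0 was preincubated 15 min at room temperature with compound. Then 40 uM arachidonic acid was added, 30 min. Hydroperoxide was read by Fe-XO absorbance ratio 573/405 nm.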
Sfp inh = inhibitors of Bacillus subtilis Sfp phosphopantetheinyl transferase | Biochemical Sfp PPTase activity, qHTS | Potency, µM, without a hit: largest response in the series, negative = inhibition, actives largely listed as inhibitors | 310,000 tested, 3.5% active | Q9F4F7;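 note: the enzyme is Sfp with the accession as filed and its product quenches rhodamine fluorescence; 0% = enzyme reaction without inhibitor and -100% = no enzyme wells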
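Fluorescence-quenching assay: 15 nM Sfp-PPTase preincubated 15 min at room temperature with compound, then 5 uM rhodamine-CoA and 12.5 uM BHQ-2-labelled YbbR peptide added. Fluorescence (ex 525/em 598 nm) read at start and after 30 min; difference gives rate.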
G9a inh = inhibitors of human histone lysine methyltransferase G9a; 350,000 tested, 8.8% active; G9a H3K9 monomethylation, AlphaScreen, 2 h; Potency, µM (highest dose often 102 µM), for inactives: top-dose activity, negative = inhibition, most hits filed as inhibitors; note: % is set by controls: 0 for no effect and ±100 for the full control effect; nearly all actives have a fitted effect of over 75% in size
Target sequence (Q96KQ7 913-1193 limits assumed): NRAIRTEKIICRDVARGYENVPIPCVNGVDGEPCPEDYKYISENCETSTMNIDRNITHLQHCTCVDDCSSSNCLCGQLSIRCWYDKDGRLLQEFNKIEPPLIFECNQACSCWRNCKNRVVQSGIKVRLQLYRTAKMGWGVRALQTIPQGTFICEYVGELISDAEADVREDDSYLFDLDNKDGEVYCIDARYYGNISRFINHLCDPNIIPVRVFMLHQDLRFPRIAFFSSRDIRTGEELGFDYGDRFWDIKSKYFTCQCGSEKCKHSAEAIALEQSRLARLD
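Methyltransferase reactions run at room temperature for 2 h (20 nM enzyme, 500 nM biotin-H3K9 peptide, 20 uM SAM) after a 15 min compound preincubation; product detected by AlphaScreen beads and anti-H3K9me1 antibody.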
Glioma ERSR ind = inducers of ER stress response in human glioma cells; U87-MG GRP78 promoter luciferase reporter, 16 h; Potency, µM, inactives show top-dose activation, most hits filed as activators; 420,000 tested, 0.02% active; note: series mostly up to about 76 µM; % of control where 0% means no effect; nearly all actives have a fitted effect of over 35% in size
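Stably transfected U87-MG human glioma cells carrying a GRP78-based luminescent sensor were seeded at 1000 cells/well, pin-dosed with compounds and incubated 16 h. Luciferase reagent was then added, and end-point luminescence was read after 10 min at room temperature.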
VDR inhibitor = vitamin D3 receptor (human) inhibition. VDR-SRC2-3 peptide fluorescence polarization, 2 h. Potency, µM, for inactives: max response, negative = inhibition, usual class: inhibitors. 400,000 tested, 0.93% active. AID 504847; note: % is set by controls: 0 for no effect and ±100 for the full control effect
Target sequence (P11473 whole entry, looked up): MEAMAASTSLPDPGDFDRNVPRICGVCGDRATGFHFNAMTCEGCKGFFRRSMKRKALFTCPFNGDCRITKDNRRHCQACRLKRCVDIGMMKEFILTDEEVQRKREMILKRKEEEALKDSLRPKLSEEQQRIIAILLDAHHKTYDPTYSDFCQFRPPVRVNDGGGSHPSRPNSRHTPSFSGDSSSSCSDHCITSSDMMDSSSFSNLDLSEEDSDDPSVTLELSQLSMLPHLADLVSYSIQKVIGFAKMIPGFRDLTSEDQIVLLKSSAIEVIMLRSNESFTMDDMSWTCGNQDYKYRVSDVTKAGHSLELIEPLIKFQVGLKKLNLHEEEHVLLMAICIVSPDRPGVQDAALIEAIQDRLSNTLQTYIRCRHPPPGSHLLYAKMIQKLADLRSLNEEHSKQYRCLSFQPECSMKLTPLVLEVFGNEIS
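Reagent solutions, kept cold and dark, are dispensed first; compounds are then pinned in at 23 nl, plates briefly spun, and incubated 2 h at ambient temperature. Inhibition of VDR–SRC2-3 peptide binding is read by fluorescence polarization.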
Starred values were filed as active, the others as inactive; ? = inconclusive; / = no result shown; [ ] = remark or other dose. Calls come from the whole dose curve; as a rule, active = well fitted curve in the direction sought with a large enough effect; inconclusive = small, poorly fitted or top-dose-only effect, or another doubt; inactive = no such curve, though single readings can be large; an effect the other way counts as inactive or inconclusive. Potency is the fitted concentration of half-maximal effect.

SMILES	ALOX12 inh	Sfp inh	G9a inh	Glioma ERSR ind	VDR inhibitor
Cc1ccc2nc(C)c(CN3CCN(c4ccc([N+](=O)[O-])cc4Cl)CC3)n2c1	-14.8%	-1.7%	50.1µM*	/	/
CCNc1nc2c(c(=O)[nH]c(=O)n2C)n1CCOC	-18.0%	/	/	/	/
Cc1ccccc1N(Cc1cc(=O)[nH]c2ccccc12)C(=O)C(C)C	?	-0.1%	79.4µM*	-0.4%	-9.9%
O=C(CCn1cnc2onc(-c3ccc(F)cc3)c2c1=O)N1CCN(c2ccccc2)CC1	-26.9%	/	?	-1.0%	6.8%
O=C(O)c1ccc(COc2cccc(Cl)c2)s1	-6.1%	/	/	/	/
CCc1nnc(Cn2cnc3scc(-c4ccccc4)c3c2=O)o1	17.9%	/	/	/	/
COc1ccc(C2C=C(C)Nc3nc(SC)nn32)cc1 (stereo not drawn)	?	-1.0%	56.2µM*	-0.1%	3.3%
CCCN1CCN(C(=O)C2(c3ccc(NC(=O)C(C)C)cc3)CCCCC2)CC1	36.1%	/	/	/	/
COC(=O)c1cc(OC)c(OC)c(OC)c1NC(=O)c1cc(=O)n(C)c(=O)n1C	-6.6%	/	28.2µM*	-2.8%	-14.5%
O=C(C=C1CCN(c2ncc(C(F)(F)F)cc2Cl)CC1)NNC(=O)Nc1ccccc1	0.0%	7.1%	11.2µM*	2.8%	1.5%
S=C(NCc1ccco1)NCc1ccco1	31.6µM*	/	/	-3.6%	?
CN(C)c1ccc(C(N)=S)cc1	15.8µM*	/	/	/	/
CCn1c(SC(C(=O)N2CCOCC2)c2ccccc2)nnc1-c1ccccc1OC (stereo not drawn)	-3.3%	/	/	/	/
O=C(O)/C=C/C(=O)N1CCN(c2ccc(F)cc2)CC1	?	-5.9%	50.1µM*	-2.6%	-6.5%
O=C(NC1CC1)c1cccc(NC(=O)c2cccc3cccnc23)c1	1.2%	/	/	/	/
Cc1cn2nc(C(=O)Nc3ccc(F)cc3)cc2c(N(C)Cc2ccccc2)n1	23.2%	/	/	/	/
CN(CC(=O)NC1(C#N)CCCCC1)Cc1ccc(C(F)(F)F)cc1	28.2µM*	/	/	/	/
Cn1c(=O)c2c(nc(CN3CCN(Cc4ccccc4)CC3)n2Cc2cccc(Cl)c2)n(C)c1=O	5.1%	-1.2%	39.8µM*	-0.4%	-11.9%
Cc1ccc(C)c(C(C)NC(=O)C2CCCC2)c1 (stereo not drawn)	-19.6%	4.6%	38.0%	-4.9%	0.3%
COc1cccc(-c2ccc3ncnc(NCCNC(C)=O)c3c2)c1	?	20.2%	-22.4%[0.501 µM]	2.1%	-8.0%
O=C(Nc1ccc(CN2CCOCC2)cc1)c1ccc(-c2cccc(Cl)c2)o1	-19.1%	-25.7%	17.8µM*	-10.4%	9.1%
COc1ccccc1CC(=O)Nc1cccn2nc(C(C)C)nc12	63.7%	/	/	/	/
CCOC(=O)CSc1ccc(C(=O)N2CCN(C)CC2)cc1[N+](=O)[O-]	-13.7%	-7.6%	44.7µM*	-9.0%	-15.8%
CCn1nc(C)c(CN2CCc3c([nH]c4ccccc34)C2c2ccc(F)c(OC)c2)c1C (stereo not drawn)	-14.1%	-5.3%	50.1µM*	6.7%	17.4%
COc1ccc2[nH]c(=O)cc(C(=O)O)c2c1	2.5%	9.1%	35.5µM*	-4.5%	-0.4%
SMILES	ALOX12 inh	Sfp inh	G9a inh	Glioma ERSR ind	VDR inhibitor
CCCOC(=O)c1c(NC(=O)C(C)Sc2nc(-c3ccccc3)cc(C(F)(F)F)n2)sc(C(=O)N(C)C)c1C (stereo not drawn)	-23.0%	/	11.2µM*	-1.8%	?
O=C(CC(Nc1ccc(Cl)cc1Cl)C(=O)O)c1ccccc1 (stereo not drawn)	2.8%	14.1µM*	?	-7.8%	79.4µM*
O=C(COC(=O)C1Cc2ccccc2CN1C(=O)c1ccccc1)Nc1ccc(SC(F)F)cc1 (stereo not drawn)	19.2%	15.4%	79.4µM*	-1.7%	-13.8%
O=C(c1ccco1)N(Cc1ccc(Cl)cc1)Cc1ccco1	-23.2%	0.9%	31.6µM*	-4.6%	5.6%
CN1CC(=O)N(c2ccccc2)Cc2c1ncnc2N1CCc2ccccc2C1	31.6µM*	/	/	/	/
CNc1oc(/C=C/c2cccc(OC)c2)nc1C#N	?	5.2%	-0.8%	0.4%	?
Cc1cccc(CNc2ncnc3ccc(-c4ccccc4C#N)cc23)c1	-50.2%	15.3%	/	-4.3%	1.7%
O=C(O)/C=C/C(=O)c1ccc(O)cc1	-16.9%	2.24µM*	?	-3.4%	?
Cc1ccc(CNC(=O)c2ccccc2SCC(=O)NCC2CCCCC2)cc1	-29.2%	22.8%	44.7µM*	-2.8%	-13.2%
COc1cc(C#N)ccc1OCc1csc(-c2cccc(OC)c2OC)n1	8.2%	/	/	/	/
CNC(=O)c1ccc(CN(C)c2nc3ccccc3o2)cc1	-6.0%	/	/	/	/
CC12CC3(C)CC(N)(C1)CC(C(=O)O)(C2)C3	-13.0%	/	/	/	/
CC(=O)NC1(C)CCN(Cc2ccc(-c3cccc(F)c3)cc2)C1 (stereo not drawn)	50.1µM*	/	/	/	/
COCCOc1cc(NC(=O)c2nn(C)c(=O)c3ccccc23)ccc1OC	6.5%	/	/	/	/
COc1ccc2cc(C3CN(C(=O)Cc4ccc(O)cc4)CCO3)ccc2c1 (stereo not drawn)	-4.2%	/	/	/	/
CN1/C(=C\C(=S)Nc2ccccc2)C(C)(C)c2ccccc21	-16.7%	31.6µM*	44.7µM*	5.4%	?
NCCC/C(=N/O)c1cccs1	-6.6%	/	/	/	/
CCc1n[nH]c(=S)n1/N=C/c1cc(OC)cc([N+](=O)[O-])c1O	?	22.4µM*	7.94µM*	-8.9%	-17.9%
CC(Sc1ccsc1[N+](=O)[O-])C(=O)NCc1ccco1 (stereo not drawn)	?	50.1µM*	?	-5.8%	-10.4%
O=C1c2ccccc2NC(c2ccc(Cl)cc2Cl)N1Cc1ccccc1 (stereo not drawn)	0.0%	-4.5%	?	-7.0%	-3.3%
O=C(Nc1cccc2ncccc12)C1CCCN(S(=O)(=O)c2ccccc2)C1 (stereo not drawn)	0.7%	/	/	/	/
O=S(=O)(c1ccccc1F)N1CCN(Cc2nc3ccccc3[nH]2)CC1	?	6.2%	3.16µM*	-3.8%	-14.2%
Cc1ccc(NC(=O)CSCCc2ccccn2)nc1	-9.2%	-6.7%	14.8%[59 µM]	-1.2%	5.6%
COc1cc(CN2CCCC(C(=O)N3CCc4ccccc4C3)C2)cc(OC)c1OC (stereo not drawn)	?	-28.5%	8.91µM*	-1.6%	10.5%
CCCN1CCCc2cc(CN(CCCN3CCOCC3)C(=O)Nc3ccc(CC)cc3)ccc21	?	/	12.6µM*	-4.7%	16.5%
Cc1cc(=S)cc(C)n1CCCn1ccnc1	12.2%	4.4%	25.1µM*	-1.2%	2.1%
